The campaign covered roughly 68,000 compounds. About 2,700 (4%) showed an effect of 50% or more. The entries come from a sample that favours strong results as a whole.
These compounds were tested on Plasmodium berghei (assay: Screen against P. berghei liver stage (PbLuc), transformed with Luciferase, at 2uM). Conditions: tested at 2 uM.
Format: functional, HepG2

SMILES	INHIBITION [%]
O=C(c1ccc2cc[nH]c2c1)N1CCC(Nc2cccnn2)CC1	-16.42
Cc1ccsc1CNC(=O)CC1CN(C(=O)OC(C)(C)C)C1	55.36
Cn1cc(CN(C(=O)c2ccc3ncsc3c2)C2CC2)cn1	57.34
COCC(=O)N1C[C@H]2CNC[C@@]2(C(=O)NCc2nc(C)cc(C)n2)C1	67.44
Cn1ccnc1C(=O)N[C@@H]1CN(Cc2ccoc2)[C@@H]2CCCO[C@@H]21	26.76
COC(=O)C(c1cc(F)ccc1F)N(C)C(=O)c1cnc(C)cn1 (configuration not stated)	60.09
CN(C)Cc1nnc(C2CCCN(c3nc(C(N)=O)cs3)C2)n1C (configuration not stated)	12.29
Cc1cc(C(=O)N2CCc3nc(N4CCCC4)nc(C)c3CC2)c(C)o1	22.96
N#Cc1ccccc1N1CCCN(C(=O)CCc2cccs2)CC1	16.08
O=C(NCc1cccnc1N1CCCCC1)c1ccc2cc[nH]c2c1	15.75
CCc1ncncc1C(=O)Nc1ccc2ccn(CCN(C)C)c2c1	38.87
CCN(CCO)C[C@@H]1CN(c2nc(C)cc(C)n2)C[C@@H]1CO	5.88
CCCn1nc2c(cc1=O)CN(CC1CCCCO1)CC2 (configuration not stated)	28.72
Cc1nccn1-c1ccc(NC(=O)C2CCCN2CC2CC2)cc1 (configuration not stated)	69.67
CC(Cn1cccn1)NC(=O)NCCN1CCCCCC1=O (configuration not stated)	50.03
CNS(=O)(=O)c1ccc(C(=O)NCCc2ccccn2)cc1	62.46
CC(C)c1nn(C)c(N(C)C)c1CNCc1cccnc1N(C)C	39.54
Cn1cccc1CN1CCC2(CC1)CN(c1ncccn1)CCO2	-8.63
Cc1cc(C)c(OCC(=O)NS(=O)(=O)c2c(C)noc2C)c(C)c1	5.72
Fc1cccnc1O[C@H]1CN(Cc2ccoc2)[C@@H]2CCCO[C@H]12	-0.18
COC(=O)CCC(=O)NC(C)Cc1ccccc1Br (configuration not stated)	2.7
O=C(c1cccnc1-c1ccoc1)N1C[C@@H]2CC[C@H]1C2	-15.77
Cn1cnc2c1CCN(Cc1csc(Cc3ccccc3)n1)C2	33.61

SMILES	INHIBITION [%]
CC(C)=CCCC(C)CN1CCC(n2cc(C(C)(C)O)nn2)CC1 (configuration not stated)	15.27
Cc1cccc(COC[C@@H]2CC[C@H]3[C@H](CCN3C(=O)CC3CC3)O2)n1	51.72
CC(C)CN1C[C@@H]2CN(S(=O)(=O)c3cccs3)C[C@@H]2C1=O	29.85
Cc1ccc(N2C(=O)N[C@@H]3CCN(C(=O)C4CC4)[C@@H]3C2=O)cc1	56.76
COc1ccc(C(=O)N2C[C@@H](C(=O)O)[C@H](c3ccccc3C)C2)c(O)c1	-43.72
CN(Cc1ccccc1)CC(O)Cn1cnc2cc(F)ccc2c1=O (configuration not stated)	-75.13
CCN(CC)c1ccc(NS(=O)(=O)c2cnn(C(C)C)c2)cn1	3.17
CCN(C)c1ncnc2c1CCN(Cc1ccc(OC)cc1)CC2	7.86
COc1ccc(-n2cnnc2CC2CCNCC2)cc1	-22
Cc1cnc(CN2CCOC(CNc3cccnn3)C2)cn1 (configuration not stated)	18.31
CCc1nsc(NC2CCCn3nc(COC)nc32)n1 (configuration not stated)	-11.71
CC(C)NC(=O)c1ccc2c(c1)C(c1nc[nH]n1)CN2S(C)(=O)=O (configuration not stated)	-18.52
COCCn1ccc(=O)c(OCC(=O)Nc2cccc(Cl)c2)c1C	6.41
CC(C)Oc1cc(N2CCN(Cc3ccsc3)C(CCO)C2)nc(N)n1 (configuration not stated)	51.76
CS(=O)(=O)CC1CCCN(C(=O)Cn2cccc(C(F)(F)F)c2=O)C1 (configuration not stated)	33.96
CN(CCOCC1CC1)C(=O)Nc1ccc([S+](C)[O-])cc1 (configuration not stated)	-88.39
CCOC(=O)NCC(=O)Nc1nc2ccccc2n1C(C)(C)C	30.23
Cc1ccc(CC(=O)N2CCC(Nc3cccnn3)CC2)s1	50.75
COc1ccc(C[C@H]2CNCC[C@@H]2OC)cc1	18.65
CCCc1cnc(C)nc1N1CCC(Cn2cc(CO)nn2)CC1	9.69
c1ccc(-c2nnc(N3CCCC4(CCOC4)C3)s2)cc1 (configuration not stated)	-21.39
CSC1(CNC(=O)NC(C)c2ccc(F)cc2)CCOCC1 (configuration not stated)	51.43
Cc1nnc2n1CCN(Cc1nc(-c3ccoc3)no1)C2	-25.13

SMILES	INHIBITION [%]
O=C(CC1CC1)N1C[C@@H]2CN(c3ccccc3)C(=O)[C@@H]2C1	28.2
Cc1cncc(C2CCCN(CC3CCC3)C2)n1 (configuration not stated)	50.63
CC(=O)N1CCC(C(=O)c2cc(C)cnc2N)CC1	27.16
Cc1ccc(Nc2nccc(C3CCCN(CC(=O)N(C)C)C3)n2)nc1 (configuration not stated)	-28.81
CCn1c(Cn2cncn2)nnc1C1CCN(CC2[C@H]3CNC[C@@H]23)CC1 (some centres not stated)	-11.68
O=C(Cc1ccccn1)N1CCc2c(O)nc(-c3cnccn3)nc2C1	56.57
OCCOc1ccc(NCc2cc(F)cc3cccnc23)cn1	45.56
O=C(Nc1cnc2n1CCCC2)C1CCCN1C1CCNCC1 (configuration not stated)	-26.04
CCc1noc(CN(Cc2cccs2)C2CC2)n1	7.85
CC(C)NC(=O)NC(C)c1nc(-c2ccccc2)cs1 (configuration not stated)	-22.08
Cc1ccccc1OCC(=O)N1CCN(C2CCOC2=O)CC1 (configuration not stated)	-42.29
COc1ccc(Cc2nnc3n2N=C(C(C)(C)C)CS3)cc1	-13.89
CC(CNC(=O)c1cc(Cl)ccc1I)N1CCCC1 (configuration not stated)	10.11
c1ccc(N2CCCC3(CCN(Cc4ccsc4)C3)C2)nc1 (configuration not stated)	33.14
O=C1CO[C@H]2CN(S(=O)(=O)c3ccccc3)C[C@H]2N1Cc1ccccc1	15.98
CCC(CC)c1nnc(NC(=O)N2CCC(C(N)=O)CC2)s1	23.45
CN(C)c1ccc(C(=O)N2CCCC(n3cccn3)C2)nn1 (configuration not stated)	37.68
NCCCNS(=O)(=O)Cc1ccc(Br)cc1	5.28
CN(Cc1cc2n(n1)CCN(C(=O)[C@H]1CCCO1)C2)Cc1nccs1	24.08
CCC[C@H]1CN(Cc2cc(C#N)n(C)c2C)C[C@@H]1NS(=O)(=O)CC	35.26
NC(=O)c1ccc(N2CCN(Cc3c(Cl)cncc3Cl)CC2)nc1	-20.93

Reference: ChEMBL document CHEMBL4513216, “Probing the Open Global Health Chemical Diversity Library for Multistage-Active Starting Points for Next-Generation Antimalarials” (ACS Infect Dis, 2020)
